From paper PMC12136788
The full ranking holds about 24,000 sequences; the median of “enrichment r” is about 0.99, and the highest 2% start at about 3.7. This excerpt belongs to a sample that is enriched for the highest values.

T1: UNK ZnF1-3 (human, UniProt Q9C0B0 31-174)
T1 sequence: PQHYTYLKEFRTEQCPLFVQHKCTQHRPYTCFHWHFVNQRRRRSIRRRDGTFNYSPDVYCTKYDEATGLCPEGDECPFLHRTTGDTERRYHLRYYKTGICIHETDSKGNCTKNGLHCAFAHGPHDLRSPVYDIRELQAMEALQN

B1: chr5:128448638:128448639:+_ENSG00000066583_ENST00000173527|hu_mus|hu_hu_hu_mus_False|8_98 (ssRNA)
RNA: GGGAGUUCUACAGUCCGACGAUCGGCACUCGCCUUAAUUAGAUUCUGAAUUUCCUUGAACUUCGGGUGGUCUUUGUCAGCCACCAGCUGUAGGAGGACAGCCUCACUAGUGGUCACGAUGAUCCCAGUUCGAGCGAGACGCUCCAACAGAGGAUUGAGCAUCA
B2: chr12:39763582:39763583:-_ENSG00000139116_ENST00000544797|hu_mus|hu_hu_hu_mus_False|1_28 (ssRNA)
RNA: GGGAGUUCUACAGUCCGACGAUCCUCUAGGAACUGGGCAUUCACUUUGAAUUCAGGAGGGGGCAGCCCGUUUUUAAUCGCUGAGGUCUUUUUCUCAUCAAUACUCUUAAAAAGGUGUCUAACAGCACGAGAGAUGAUACCCAGCAACAGAGGAUUGAGCAUCA
B3: chr2:48034705:48034706:-_ENSG00000138081_ENST00000403359|hu_hu|FALSE|FALSE (ssRNA)
RNA: GGGAGUUCUACAGUCCGACGAUCCAUAGAAAGAACGUACAUACUGGGACAUGAGUACAGUUACAGCAAGUCUAGGUGUGCUAACAAAACAGGGCACAUUCAAGUACAGUAAGAUUUUGCUUGAAAUUAAAAACAAACUACAUGCAACAGAGGAUUGAGCAUCA
B4: chr3:100366718:100366719:-_ENSMUSG00000008763_ENSMUST00000008907|mus_hu|FALSE|FALSE (ssRNA)
RNA: GGGAGUUCUACAGUCCGACGAUCAUUCUUAAAGAAAAAUCUAUUAUCUGUUAGCAUGAUUGGAGCACUGCAAUGUAUAUGCUAGUAAUAUGGUGUGUAAUUUCACAAGCAAUUUUAUGAGUUCUGCAAUUGCUAGGCUCAAACCAACAGAGGAUUGAGCAUCA
B5: chr15:74751088:74751089:-_ENSG00000138629_ENST00000361351|perfect_dup|FALSE|FALSE (ssRNA)
RNA: GGGAGUUCUACAGUCCGACGAUCCGGGUCUGGAACAGAUUCCUGGAGCUUGCCAGCAAUAAGCUGCUUCAGAAAUGAAAUGCUAUAGCCCCCUAGGGAAUAUUCUCCCAGUUCUGUCUCUGGCAACUGAAGAAUAGAUUUUGGCAACAGAGGAUUGAGCAUCA
B6: chr1:153198750:153198751:+_ENSMUSG00000023150_ENSMUST00000023918|perfect_dup|FALSE|FALSE (ssRNA)
RNA: GGGAGUUCUACAGUCCGACGAUCUUCUGGAUUGAGAUCAUCAAAUUUAACGUGAGAAAUUCCAUGAGGAUCACUAUCACUAUUAAAGAUUUCAAAUAAAUAGGGACUGCAGCAAGCUAGCACUGCUCUGUGUGCUAACAUUUCCAACAGAGGAUUGAGCAUCA
B7: chr1:153198750:153198751:+_ENSMUSG00000023150_ENSMUST00000023918|perfect_dup|FALSE|FALSE (ssRNA)
RNA: GGGAGUUCUACAGUCCGACGAUCUUCUGGAUUGAGAUCAUCCAACUUCACAUGAGAAACUCCAUGAGGGUCACUGUCACUAUUGAAGAUUUCAAAUAGAUAGGGGCUACAGCAAGCCAGGACUGCCCUGUGUGCUAGCAUCUCCAACAGAGGAUUGAGCAUCA
B8: chr8:86505109:86505110:+_ENSMUSG00000005469_ENSMUST00000005606|mus_mus|motif|central (ssRNA)
RNA: GGGAGUUCUACAGUCCGACGAUCCUUGUGCUUCACCAGCAUCACUCGCCCAAAGGAGCCGGUGCCAAGGGUCUUGAUUCGGUCAAACUGAUCCAACUGGGCUGUAUUCUGAGAAGGGGUCUCCCAUUUUUUCAGGAAAUCUUCCAACAGAGGAUUGAGCAUCA
B9: chr2:39006174:39006175:+_ENSG00000152147_ENST00000409566|hu_mus|FALSE|FALSE (ssRNA)
RNA: GGGAGUUCUACAGUCCGACGAUCUACUCCUUCUCACAGGCUAUCACUCUCACUUCUUUAUAAACGUAAUCUUCCCAUUCUAAGGGGCUUUUCUUCAUCCAUUCGCUCAUGGUUACCAGUUGCCCAGAUUCUUUCUAGAUGACUCAACAGAGGAUUGAGCAUCA
B10: 8805033_8805153_1671_3pUTR_ENSMUSG00000021147_ENSMUST00000021572|mouse|control|control (ssRNA)
RNA: GGGAGUUCUACAGUCCGACGAUCAACUUGGAGCUAAGGAACAUCAGUGACUUAUUUUUCUUGUAACAGUGCAGGAAUAUUGAUGUUCCACCCAAUAGCUUGCCUAUCGAACCCACAGGUAAAUAGAUUGCAUAUGGGGUGGUCCAACAGAGGAUUGAGCAUCA
B11: chr2:46850943:46850944:+_ENSG00000119878_ENST00000238892|hu_hu|FALSE|FALSE (ssRNA)
RNA: GGGAGUUCUACAGUCCGACGAUCGUAGGCACAGCCCUGGCAGUAAUGAGAACCUGGUUGGUGCACAGAACUUUUACAAAUUCUACAAGUGGAGAACUUAUUCUUUCCAUAUGGAUCAAAUCUUGCUUUUUUUGAAGUCAAAGCCAACAGAGGAUUGAGCAUCA
B12: 72481967_72485090_997_CDS_ENSMUSG00000030516_ENSMUST00000102592|mouse|control|control (ssRNA)
RNA: GGGAGUUCUACAGUCCGACGAUCUGCUGCCAAACUAUCUUGUGAAAUUUCCUUUACAAAUAUAUGGCUGGCCAAUCGAAGACCAUAUUCUUCAUUUUUCCGAGACUUCACCAGUGUGACCUUGGUGGGCUUUGCGGGCUGACUCAACAGAGGAUUGAGCAUCA
B13: chr4:128986876:128986877:-_ENSMUSG00000057236_ENSMUST00000102598|mus_mus|motif|central (ssRNA)
RNA: GGGAGUUCUACAGUCCGACGAUCGAUGGUGAGACAGGUCAACCAAAAUGGAGAUGGCAUCAAACUAUAGUGGUCAAAGACGGACCCCUAAAAAAGCAACUUUUAUCAAGGAUUAAUUUAAUCUUAAAAACAAACACAAACUAGCAACAGAGGAUUGAGCAUCA
B14: chr16:45711415:45711416:-_ENSMUSG00000022658_ENSMUST00000096057|mus_mus|FALSE|FALSE (ssRNA)
RNA: GGGAGUUCUACAGUCCGACGAUCAUUAGGAUACGUUCUGUGAGUCAAGGAGAGAAACUUUUUGGCAAAUAAAUAAAUAAAUAAUCAAACAAACCAAGACCUUAGGGCACAGGAGGUCAGAGAGGAAAGGGAGUCUUUGCAUAGCAACAGAGGAUUGAGCAUCA
B15: chr11:86070927:86070928:-_ENSMUSG00000018068_ENSMUST00000018212|mus_mus|FALSE|FALSE (ssRNA)
RNA: GGGAGUUCUACAGUCCGACGAUCUGGCACCAACAGUGCCGUCGACAGAGCGAGAAUCAGAAUGGGGACACUGCAAAAAAAAAAAAAAAAGUAAAAAGGAAAGGGAAAAAAAAGGGAGAAGCAACCAGGAGAGAGGGGAAAGCACAACAGAGGAUUGAGCAUCA
B16: chr7:97110809:97110810:-_ENSMUSG00000030619_ENSMUST00000107234|mus_mus|FALSE|FALSE (ssRNA)
RNA: GGGAGUUCUACAGUCCGACGAUCACAAGACUUGGAAAGUAUCAAAUCGCCUAACCAUCGCACACAAUCAACAUAAUUCCUAUGUAUGUCUCUGGUAGAAAAGUCAGGAAAGUGGAUUUUCUGGGAAAUAAAUGGCCUGUUAGUCAACAGAGGAUUGAGCAUCA
B17: chrX:71549400:71549401:+_ENSMUSG00000019087_ENSMUST00000019231|mus_hu|mus_mus_mus_hu_False|8_88 (ssRNA)
RNA: GGGAGUUCUACAGUCCGACGAUCGCAGUAGGAAGAGGGAAGCUCUUCAUCCACUGUCGCUGCAGGGUGGGAAAGCAACAACACGGACACCGUCCCACCCUCAACCCCCCCACUGGCACAGGGUCACAUCUGGGUCAUCAAAGACAACAGAGGAUUGAGCAUCA
B18: chr7:141438946:141438947:+_ENSG00000106028_ENST00000265304|hu_mus|hu_hu_hu_mus_True|8_98 (ssRNA)
RNA: GGGAGUUCUACAGUCCGACGAUCGACGAAAUACCUGACAGGUCUUCCUUCGAAACAUGGCUUCUGUUUUUCUUACAACCUAAUCUUUAGGCUUUUCCUAAAGGAAAGAAAGAAAAGAGAAAAAUGAGCAGGGGAUCAACUACACAACAGAGGAUUGAGCAUCA
B19: chr18:46664354:46664355:-_ENSMUSG00000033319_ENSMUST00000036226|mus_hu|FALSE|FALSE (ssRNA)
RNA: GGGAGUUCUACAGUCCGACGAUCGGAAAAAACUGUAGUAGAAAUGGUUAGGACAAACAAUAAAGUAGAAACAGGGGGGAAACUUGAGAAGAGAAGAAAGAAGCAAGAAAAAAAGACUUUCAAUUGUAUAAAAUUCACAAACCACAACAGAGGAUUGAGCAUCA
B20: chr10:112362727:112362728:-_ENSMUSG00000074748_ENSMUST00000099276|mus_mus|FALSE|FALSE (ssRNA)
RNA: GGGAGUUCUACAGUCCGACGAUCGAUCCCAGCAUGCGAUAAUGCCAGGUAGUGGCCCCUGGGCAUGCGAUGGUGGGAACUAAUUUACUGAAGAAAAAAGCACAAACCACAGAAAAUGUAAAGAACCCCUUCCCCCUAUACACACAACAGAGGAUUGAGCAUCA
B21: chr3:148802587:148802588:-_ENSG00000071794_ENST00000310053|hu_mus|hu_hu_hu_mus_False|18_58 (ssRNA)
RNA: GGGAGUUCUACAGUCCGACGAUCUCCAACAACUUGUCCUCUCAUAGUUCCAAAUAAAACCAAAUCUUGCUCUUCAUCACUAGUUAGGAAGUCAUCUGGAGGAAUAAUGUCUUGGAAUUCAAAACGUGGCAAGAAAGUUGAGUACAACAGAGGAUUGAGCAUCA
B22: chrX:71549400:71549401:+_ENSMUSG00000019087_ENSMUST00000019231|mus_hu|mus_mus_mus_hu_False|8_58 (ssRNA)
RNA: GGGAGUUCUACAGUCCGACGAUCGCAGUAGGAAGAGGGAAGCUCUUCAGUCCAGUGCGCUGCAGGGUGGGAAAGCACAACCUAGACCACCGUCCCACCCUCAACCCCCCCACUGGCACAGGGUCACAUCUGGGUCAUCAAAGACAACAGAGGAUUGAGCAUCA
B23: chr4:88365945:88365946:-_ENSMUSG00000070923_ENSMUST00000094993|mus_mus|motif|central (ssRNA)
RNA: GGGAGUUCUACAGUCCGACGAUCACUUGUAUAGCCAUUUACUAAACAAUAUCAAGCCAAACCAAAAAAAAAAAAGGGUCGGAGUUACCUUUUUGUCUAUUAACUGUAGCAAUAAGGAGAAACAAUACAAGGGGAUGAACAAGACAACAGAGGAUUGAGCAUCA

The binders below were run against T1, UNK ZnF1-3 (assay: nsRBNS (natural sequence RNA bind-n-seq); RBNS binding buffer (assumed for nsRBNS): 25 mM Tris pH 7.5, 150 mM KCl, 3 mM MgCl2, 0.01% Triton X-100, 500 ug/ml BSA, 20 U/ml SUPERase-In, 4 C; UNK is unkempt and MSI1 is Musashi-1; names of the RNAs are library labels; protein concentration not given here; high values mean tight binding).
B1 was tested, and the binding signal was 0.656 enrichment R.
Binder B2 has a binding signal of 1.45 enrichment R.
In the case of B3, the binding signal is reported as 1.25 enrichment R.
With B4 the binding signal was 0.664 enrichment R.
B5 gave a binding signal of 1.14 enrichment R.
Binder B6 has a binding signal of 5.29 enrichment R.
Binder B7 has a binding signal of 5.29 enrichment R.
Binder B8 has a binding signal of 1.11 enrichment R.
B9 gave a binding signal of 0.786 enrichment R.
With B10 the binding signal was 0.759 enrichment R.
B11 showed a binding signal of 0.978 enrichment R.
B12 was tested, and the binding signal was 0.579 enrichment R.
B13 gave a binding signal of 4.74 enrichment R.
Binder B14 has a binding signal of 3.91 enrichment R.
B15 was tested, and the binding signal was 8.95 enrichment R.
For B16, the binding signal was 1.38 enrichment R.
Work on B17 yielded a binding signal of 1.14 enrichment R.
B18 was tested, and the binding signal was 0.543 enrichment R.
Work on B19 yielded a binding signal of 5.26 enrichment R.
In the case of B20, the binding signal is reported as 1.77 enrichment R.
For B21, the binding signal was 1.29 enrichment R.
In the case of B22, the binding signal is reported as 1.31 enrichment R.
In the case of B23, the binding signal is reported as 1.54 enrichment R.
